PubChem BioAssay (NCI)
About 83,000 compounds went through this panel and 20% of them were active in at least one assay; those are over-represented in the sample as a whole.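 Single-concentration screen, 48 h exposure, 96-well plates. Endpoint: percent growth. Below 10 = active.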 Activity calls are given as the source filed them.

Assays:
Assay in all cases: NCI-60 one-dose screen, 48 h (100 = growth as untreated, 0 = no growth, -100 = all killed)
SR leukemia = conditions: 10 µM unless noted
RPMI-8226 leukemia = conditions: 10 µM
OVCAR-8 ovarian = conditions: 10 µM unless noted
OVCAR-5 ovarian = conditions: 10 µM unless noted
SK-OV-3 ovarian = conditions: 10 µM
IGROV1 ovarian = conditions: 10 µM unless noted
OVCAR-3 ovarian = conditions: 10 µM unless noted
HS 578T breast = conditions: 10 µM unless noted
NCI/ADR-RES ovarian = conditions: 10 µM unless noted
T-47D breast = conditions: 10 µM
BT-549 breast = conditions: 10 µM unless noted
MDA-MB-435 melanoma = conditions: 10 µM unless noted
SW-620 colon = conditions: 10 µM unless noted
MCF7 breast = conditions: 10 µM unless noted
HCT-116 colon = conditions: 10 µM unless noted
HCC-2998 colon = conditions: 10 µM unless noted
KM12 colon = conditions: 10 µM unless noted

Measured: growth

O=S(=O)(Nc1ncccn1)c1ccc(Nc2ccc3nnc(-c4ccncc4)n3n2)cc1
inactive: SR leukemia 102% | RPMI-8226 leukemia 109% | OVCAR-8 ovarian 103% | OVCAR-5 ovarian 94.3% | SK-OV-3 ovarian 103% | IGROV1 ovarian 105% | OVCAR-3 ovarian 104% | HS 578T breast 84.3% | NCI/ADR-RES ovarian 102% | T-47D breast 101% | BT-549 breast 106% | MDA-MB-435 melanoma 108% | SW-620 colon 93% | MCF7 breast 104% | HCT-116 colon 108% | HCC-2998 colon 111% | KM12 colon 101%

COc1ccc(OC2=CC(=O)c3ccc(C)nc3C2=O)cc1
inactive: SR leukemia 51.2% | RPMI-8226 leukemia 79.7% | OVCAR-8 ovarian 80.7% | OVCAR-5 ovarian 114% | IGROV1 ovarian 87.8% | OVCAR-3 ovarian 72.3% | HS 578T breast 83.2% | NCI/ADR-RES ovarian 87.5% | T-47D breast 79.9% | BT-549 breast 90.7% | MDA-MB-435 melanoma 83% | SW-620 colon 94.9% | MCF7 breast 72.4% | HCT-116 colon 74.3% | HCC-2998 colon 102% | KM12 colon 81.3%

O=C(Nc1ccccc1)Oc1cccc2cccnc12
active: OVCAR-3 ovarian -19.4% | HCT-116 colon 1.27%
inactive: SR leukemia 48.2% | RPMI-8226 leukemia 76.2% | OVCAR-8 ovarian 74.4% | OVCAR-5 ovarian 92.9% | SK-OV-3 ovarian 112% | IGROV1 ovarian 20.4% | HS 578T breast 116% | NCI/ADR-RES ovarian 78.5% | T-47D breast 31.5% | BT-549 breast 102% | MDA-MB-435 melanoma 97% | SW-620 colon 48.2% | KM12 colon 108%

COc1nc2c(cc1S(=O)(=O)c1ccccc1)CCc1c-2cnn1-c1cccc(Cl)c1
inactive: SR leukemia 47.4% | RPMI-8226 leukemia 56.6% | OVCAR-8 ovarian 81.8% | OVCAR-5 ovarian 80.1% | SK-OV-3 ovarian 83.2% | IGROV1 ovarian 94.9% | OVCAR-3 ovarian 93.7% | HS 578T breast 102% | NCI/ADR-RES ovarian 89.7% | T-47D breast 59.6% | BT-549 breast 80.8% | MDA-MB-435 melanoma 63% | SW-620 colon 93.7% | HCT-116 colon 62.9% | HCC-2998 colon 101% | KM12 colon 85.4%

N#Cc1ccc(C(F)(F)F)nc1N1CCC(C(=O)Nc2ccc(Cl)cc2)CC1
inactive: SR leukemia 48.3% | RPMI-8226 leukemia 74.1% | OVCAR-8 ovarian 75.8% | OVCAR-5 ovarian 76.9% | SK-OV-3 ovarian 82.5% | IGROV1 ovarian 102% | OVCAR-3 ovarian 99.4% | HS 578T breast 105% | T-47D breast 64.7% | BT-549 breast 70.8% | MDA-MB-435 melanoma 67.5% | SW-620 colon 75.4% | MCF7 breast 60% | HCT-116 colon 41.3% | HCC-2998 colon 68.7%
